The text below walks through data of PubChem BioAssay (NCI).

A short description of experiment [1]: NCI Yeast Anticancer Drug Screen. Data for the rad50 strain (AID 155).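 Note: 0% = growth of vehicle-only cultures of the same strain.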 The settings on record: S. cerevisiae rad50 strain growth inhibition, active compounds read high. In a few lines:
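Inhibition values express reduced yeast growth in compound-treated cultures relative to vehicle-treated controls.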

Experiment [2] in a line: NCI Yeast Anticancer Drug Screen. Data for the mec2-1 strain (AID 157). The settings on record: S. cerevisiae mec2-1 strain, active compounds read high. Summed up:
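Each compound was tested on mec2-1 yeast, a strain altered in DNA damage repair or cell cycle control. Growth inhibition is reported relative to vehicle.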

The nature of experiment [3]: NCI Yeast Anticancer Drug Screen. Data for the sgs1 mgt1 strain (AID 161).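 Note: 0% = growth of cultures given vehicle only.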 Conditions: S. cerevisiae sgs1 mgt1 strain, active compounds read high. In a few lines:
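Test agents were incubated with a DNA-repair-mutant yeast strain. Growth was then read and compared against vehicle-treated controls.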

A short description of experiment [4]: NCI Yeast Anticancer Drug Screen. Data for the cln2 rad14 strain (AID 165).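 Note: 0% = growth equal to vehicle treated cultures.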 Conditions: S. cerevisiae cln2 rad14 strain, active compounds read high. Summed up:
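Test compounds were added to cln2 rad14 yeast cultures; inhibition of growth was then determined by comparison with vehicle treatment.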

A short description of experiment [5]: NCI Yeast Anticancer Drug Screen. Data for the bub3 strain (AID 167). Conditions: S. cerevisiae bub3 mutant strain, active compounds read high. In a few lines:
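Steps: expose the mutant yeast strain to compound; grow alongside vehicle-treated cultures; measure growth; express inhibition against the vehicle cultures.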

Experiment [6] is described as follows: NCI Yeast Anticancer Drug Screen. Data for the mlh1 rad18 strain (AID 175). The settings on record: S. cerevisiae mlh1 rad18 strain growth inhibition, active compounds read high. In a few lines:
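Inhibition values reflect reduced growth of mutant yeast versus vehicle-treated controls following compound exposure; the mutations affect DNA damage repair.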

Where [7] appears, read: at 5.0 µM (retest, dose inferred, filed as 0.5).
The mark [8] stands for this setting: at 50.0 µM (retest, dose inferred, filed as 5.0).

The panel holds about 79,000 compounds, 15% with a hit somewhere; the sample as a whole holds those more often. A number with no mark means an inactive call. The source made the active and inactive calls. Cut-off read from the data, not from the text of the source: active = growth inhibition above about 70%; inactive = the rest.

For `CC1(C)OC2COC3(CNO)OC(C)(C)OC3C2O1` (stereo not given), the growth inhibition in experiment [1] (setting [7]) is 0%; in experiment [1] (setting [8]), -4%; in experiment [1] (at 50.0 µM), 22.5%; in experiment [2] (setting [7]), -1%; in experiment [2] (setting [8]), 1%; in experiment [2] (at 50.0 µM), 32.6%. Also, the growth inhibition is -7% in experiment [3] (setting [7]); -2% in experiment [3] (setting [8]); 83.1% (active) in experiment [3] (at 50.0 µM); -5% in experiment [4] (setting [7]); 8% in experiment [4] (setting [8]); 25.1% in experiment [4] (at 50.0 µM). The growth inhibition in experiment [5] (setting [7]) was 3%; in experiment [5] (setting [8]) it was 5%; in experiment [5] (at 50.0 µM), 63.9%; in experiment [6] (setting [7]), -10%; in experiment [6] (setting [8]), -2%; in experiment [6] (at 50.0 µM), 69.7%.

In the case of `CC1=CC(c2c(O)cc(O)c(C(=O)CCc3ccccc3)c2O)C(C(C)C)CC1` (stereo not given), the growth inhibition was 11% in experiment [1] (setting [7]); 88% (active) in experiment [1] (setting [8]); 70.8% (active) in experiment [1] (at 50.0 µM); 10% in experiment [2] (setting [7]); 85% (active) in experiment [2] (setting [8]); 83% (active) in experiment [2] (at 50.0 µM). Further, the growth inhibition is 1% in experiment [3] (setting [7]); 91% (active) in experiment [3] (setting [8]); 80% (active) in experiment [3] (at 50.0 µM); 3% in experiment [4] (setting [7]); 87% (active) in experiment [4] (setting [8]); 79.2% (active) in experiment [4] (at 50.0 µM). The growth inhibition in experiment [5] (setting [7]) was 21%; in experiment [5] (setting [8]) it was 96% (active); in experiment [5] (at 50.0 µM), 76% (active); in experiment [6] (setting [7]), 8%; in experiment [6] (setting [8]), 76% (active); in experiment [6] (at 50.0 µM), 82.2% (active).

For the compound `CCCN1CSC(=S)N(CCC)C1`, the growth inhibition was 41% in experiment [1] (setting [7]); 92% (active) in experiment [1] (setting [8]); 52.5% in experiment [1] (at 50.0 µM); 48% in experiment [2] (setting [7]); 92% (active) in experiment [2] (setting [8]); 77% (active) in experiment [2] (at 50.0 µM). The growth inhibition in experiment [3] (setting [7]) is 32%; in experiment [3] (setting [8]), 99% (active); in experiment [3] (at 50.0 µM), 80.5% (active); in experiment [4] (setting [7]), 66%; in experiment [4] (setting [8]) it was 98% (active); in experiment [4] (at 50.0 µM), 32.1%. In addition, the growth inhibition is 34% in experiment [5] (setting [7]); 100% (active) in experiment [5] (setting [8]); 86.2% (active) in experiment [5] (at 50.0 µM); 37% in experiment [6] (setting [7]); 97% (active) in experiment [6] (setting [8]); 72.8% (active) in experiment [6] (at 50.0 µM).

Consider `CC1CCN(CCCOC(=O)c2ccccc2)CC1`, for which the growth inhibition is 25% in experiment [1] (setting [7]); 40% in experiment [1] (setting [8]); 58.9% in experiment [1] (at 50.0 µM); 13% in experiment [2] (setting [7]); 56% in experiment [2] (setting [8]); 30.5% in experiment [2] (at 50.0 µM). Further, the growth inhibition in experiment [3] (setting [7]) is 35%; in experiment [3] (setting [8]) it was 66%; in experiment [3] (at 50.0 µM), 62.1%; in experiment [4] (setting [7]), 25%; in experiment [4] (setting [8]), 54%; in experiment [4] (at 50.0 µM) it was 77% (active). Besides, the growth inhibition is 31% in experiment [5] (setting [7]); 64% in experiment [5] (setting [8]); 63.2% in experiment [5] (at 50.0 µM); 52% in experiment [6] (setting [7]); 74% (active) in experiment [6] (setting [8]); 55% in experiment [6] (at 50.0 µM).

In the case of `CCCCCCCCCCCC(=O)NC(CCC(=O)O)C(=O)O` (stereo not given), the growth inhibition in experiment [1] (setting [7]) is 4%; in experiment [1] (setting [8]) it was -2%; in experiment [1] (at 50.0 µM), -6.05%; in experiment [2] (setting [7]), -19%; in experiment [2] (setting [8]), -12%; in experiment [2] (at 50.0 µM) it was -8%. For the same compound, the growth inhibition was -3% in experiment [3] (setting [7]); -1% in experiment [3] (setting [8]); 5.95% in experiment [3] (at 50.0 µM); -5% in experiment [4] (setting [7]); -9% in experiment [4] (setting [8]); 49.4% in experiment [4] (at 50.0 µM). Further, the growth inhibition in experiment [5] (setting [7]) was -7%; in experiment [5] (setting [8]), 0%; in experiment [5] (at 50.0 µM) it was -2.15%; in experiment [6] (setting [7]) it was -18%; in experiment [6] (setting [8]) it was -8%; in experiment [6] (at 50.0 µM), 5.1%.

Take `CCCN(CCC)Cc1cc2c(cc1O)CC[C@@H]1[C@@H]2CC[C@]2(C)C(=O)CC[C@@H]12`: the growth inhibition was 98% (active) in experiment [1] (setting [7]); 87% (active) in experiment [1] (setting [8]); 84% (active) in experiment [1] (at 50.0 µM); 100% (active) in experiment [2] (setting [7]); 89% (active) in experiment [2] (setting [8]); 51.8% in experiment [2] (at 50.0 µM). For the same compound, the growth inhibition in experiment [3] (setting [7]) is 100% (active); in experiment [3] (setting [8]), 62%; in experiment [3] (at 50.0 µM), 80.1% (active); in experiment [4] (setting [7]), 52%; in experiment [4] (setting [8]), 20%; in experiment [4] (at 50.0 µM) it was 60.9%. For the same compound, the growth inhibition in experiment [5] (setting [7]) was 99% (active); in experiment [5] (setting [8]), 89% (active); in experiment [5] (at 50.0 µM), 37.5%; in experiment [6] (setting [7]) it was 99% (active); in experiment [6] (setting [8]) it was 94% (active); in experiment [6] (at 50.0 µM) it was 65.2%.

Consider `O=C1c2ccccc2C(=O)c2c1cccc2[N+](=O)[O-]`, for which the growth inhibition in experiment [1] (setting [7]) was 84% (active); in experiment [1] (setting [8]), 90% (active); in experiment [1] (at 50.0 µM), 90.9% (active); in experiment [2] (setting [7]) it was 67%; in experiment [2] (setting [8]) it was 86% (active); in experiment [2] (at 50.0 µM) it was 73% (active). In addition, the growth inhibition in experiment [3] (setting [7]) was 80% (active); in experiment [3] (setting [8]), 88% (active); in experiment [3] (at 50.0 µM), 86% (active); in experiment [4] (setting [7]), 69%; in experiment [4] (setting [8]), 86% (active); in experiment [4] (at 50.0 µM), 85.2% (active). Further, the growth inhibition is 82% (active) in experiment [5] (setting [7]); 88% (active) in experiment [5] (setting [8]); 71.4% (active) in experiment [5] (at 50.0 µM); 85% (active) in experiment [6] (setting [7]); 90% (active) in experiment [6] (setting [8]); 83.8% (active) in experiment [6] (at 50.0 µM).

`CC(=Nc1ccc(S(=O)(=O)c2ccc(N=C(C)N3CCCCC3)cc2)cc1)N1CCCCC1`: the growth inhibition is 0% in experiment [1] (setting [7]); 2% in experiment [1] (setting [8]); -0.05% in experiment [1] (at 50.0 µM); -1% in experiment [2] (setting [7]); -1% in experiment [2] (setting [8]); 4% in experiment [2] (at 50.0 µM). Besides, the growth inhibition is -2% in experiment [3] (setting [7]); 1% in experiment [3] (setting [8]); -6.45% in experiment [3] (at 50.0 µM); -5% in experiment [4] (setting [7]); -2% in experiment [4] (setting [8]); -10.5% in experiment [4] (at 50.0 µM). In addition, the growth inhibition in experiment [5] (setting [7]) was -1%; in experiment [5] (setting [8]), -1%; in experiment [5] (at 50.0 µM), -2.55%; in experiment [6] (setting [7]), -2%; in experiment [6] (setting [8]) it was -5%; in experiment [6] (at 50.0 µM) it was -2.15%.

For the compound `CCC1(CC(=O)O)OCCc2c1[nH]c1c(C)c(Cl)ccc21` (stereo not given), the growth inhibition in experiment [1] (setting [7]) is 10%; in experiment [1] (setting [8]), 99% (active); in experiment [1] (at 50.0 µM), 95.7% (active); in experiment [2] (setting [7]), 1%; in experiment [2] (setting [8]), 99% (active); in experiment [2] (at 50.0 µM), 98.1% (active). In addition, the growth inhibition in experiment [3] (setting [7]) was 2%; in experiment [3] (setting [8]) it was 97% (active); in experiment [3] (at 50.0 µM) it was 97.8% (active); in experiment [4] (setting [7]), -2%; in experiment [4] (setting [8]), 96% (active); in experiment [4] (at 50.0 µM), 97.2% (active). Besides, the growth inhibition in experiment [5] (setting [7]) is -4%; in experiment [5] (setting [8]) it was 96% (active); in experiment [5] (at 50.0 µM), 95.8% (active); in experiment [6] (setting [7]) it was -1%; in experiment [6] (setting [8]), 97% (active); in experiment [6] (at 50.0 µM), 97.5% (active).

In the case of `CCOP(=O)(OCC)OC1c2[nH]ccc2-c2cc(C(=O)OC)[nH]c2C1OC` (stereo not given), the growth inhibition was 3% in experiment [1] (setting [7]); 11% in experiment [1] (setting [8]); 12.5% in experiment [1] (at 50.0 µM); 0% in experiment [2] (setting [7]); 10% in experiment [2] (setting [8]); 25.9% in experiment [2] (at 50.0 µM). Also, the growth inhibition in experiment [3] (setting [7]) is -3%; in experiment [3] (setting [8]) it was 17%; in experiment [3] (at 50.0 µM), 83.2% (active); in experiment [4] (setting [7]), -6%; in experiment [4] (setting [8]) it was 6%; in experiment [4] (at 50.0 µM) it was 5.9%. Moreover, the growth inhibition was 3% in experiment [5] (setting [7]); -2% in experiment [5] (setting [8]); 21.5% in experiment [5] (at 50.0 µM); -5% in experiment [6] (setting [7]); 15% in experiment [6] (setting [8]); 61.4% in experiment [6] (at 50.0 µM).
